Epigenetic reg – derepresses silenced GFP reporter in murine cells. murine LDR cells, GFP reporter derepression, 30 h. Potency, µM (top dose mostly 53.9 µM), hits mostly activators. 280,000 tested, 0.2% active; further: nearly all actives have a fitted effect of over 60% in size
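Derepression of a silenced CMV-GFP reporter in murine LDR cells is scored by enumerating GFP-positive cells with a laser-scanning microplate cytometer after 30 hours of treatment at 37 C.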
PINK1 modulator – modulators of PINK1 expression; PINK1 immunofluorescence, high-content cytometry, 24 h; Potency, µM (series often up to 76.6 µM), actives largely listed as activators; 410,000 tested, 0.2% active; AID 624263; active means well fitted activation curve with a large enough effect; inconclusive means small, poorly fitted or top-dose-only effect; cell line not stated here; further: nearly all actives have a fitted effect of over 65% in size
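PINK1 protein, normally rapidly degraded, was detected by immunofluorescence after 24 hour compound treatment of a stable cell line. Titration data (5 concentrations) came from laser-scanning cytometry, with CCCP-treated wells as controls.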
RORg inh – inhibitors of mouse ROR gamma transcriptional activity. P51450. Drosophila S2 Gal4-RORgamma UAS-luciferase reporter, 20 h. Potency, µM (doses to about 53.6 µM), most hits filed as inhibitors. 310,000 tested, 5.4% active. AID 2551; further: nearly all actives have a fitted effect of over 60% in size
Target sequence (P51450 whole entry, looked up, the tested form may be a part): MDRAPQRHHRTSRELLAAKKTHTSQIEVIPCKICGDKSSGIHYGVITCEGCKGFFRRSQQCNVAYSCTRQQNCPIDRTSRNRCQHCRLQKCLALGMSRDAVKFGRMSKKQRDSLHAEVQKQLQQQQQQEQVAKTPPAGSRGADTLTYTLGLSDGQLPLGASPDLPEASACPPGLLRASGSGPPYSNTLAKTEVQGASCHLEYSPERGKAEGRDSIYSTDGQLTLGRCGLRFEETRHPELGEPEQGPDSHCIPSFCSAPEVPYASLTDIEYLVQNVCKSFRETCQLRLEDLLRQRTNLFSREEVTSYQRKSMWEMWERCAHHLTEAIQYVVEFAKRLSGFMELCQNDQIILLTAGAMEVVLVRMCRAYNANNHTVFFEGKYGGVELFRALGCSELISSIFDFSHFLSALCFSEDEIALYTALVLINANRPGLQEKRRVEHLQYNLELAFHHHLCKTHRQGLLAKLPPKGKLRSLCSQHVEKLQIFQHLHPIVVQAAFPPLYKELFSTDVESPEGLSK
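Luciferase reporter read in Schneider cells carrying Gal4-RORγ (mouse) and UAS-Photinus luciferase; cells given compound 1 h before 700 uM copper sulfate induction, then incubated 20 h at ambient temperature.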
ClpP mod – qHTS Assay for Activators of ClpP; ATP-dependent Clp protease proteolytic subunit (Bacillus subtilis (strain 168)), P80244; purified B. subtilis ClpP, FRET peptide cleavage, 20 min; Potency, µM (top dose mostly 57.5 µM); 340,000 tested, 1.9% active; active means well fitted falling curve with a large enough effect; inconclusive means small, poorly fitted or top-dose-only effect; inactive means no such curve, though single readings can be large or run the other way; further: the source files actives as falling curves though it sought activators and does not explain the sign; nearly all actives have a fitted effect of over 65% in size
Target sequence (P80244 whole entry, looked up): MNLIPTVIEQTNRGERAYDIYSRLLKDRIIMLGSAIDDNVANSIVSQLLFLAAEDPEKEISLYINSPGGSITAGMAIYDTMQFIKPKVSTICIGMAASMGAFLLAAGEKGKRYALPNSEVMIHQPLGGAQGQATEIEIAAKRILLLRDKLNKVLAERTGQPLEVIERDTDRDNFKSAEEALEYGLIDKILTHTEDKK
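FRET quenching reversal measured ClpP activation: 10 microg/mL B. subtilis ClpP at pH 8 with the FRET-FV decapeptide, read at 430 nm after 320 nm excitation. The 20-min minus 0-min signal was scaled between DMSO/no-enzyme wells and ADEP (5.8 microM final).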
Sfp PPTase inh – blocks B. subtilis Sfp PPTase activity. 310,000 tested, 3.5% active. AID 1490. Potency, µM, most hits filed as inhibitors. Q9F4F7. Biochemical Sfp PPTase activity, qHTS;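 further: the enzyme is Sfp with the accession as filed and its product quenches rhodamine fluorescence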
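With Hepes-Na pH 7.6 buffer containing 10 mM MgCl2, Sfp (15 nM) modified BHQ-2-YbbR (12.5 uM) using rhodamine-CoA (5 uM). Two reads 30 minutes apart at 525/598 nm yielded each well's rate.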
VP16 counter – counter-screen for ROR gamma inhibitors: Gal4-VP16 reporter; Drosophila S2 Gal4-VP16 UAS-luciferase, luminescence, 20 h; AID 2546; 310,000 tested, 3.5% active; Potency, µM (doses to about 53.6 µM), hits mostly inhibitors;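 further: Gal4-VP16 expression switched on by copper sulfate through the metallothionein promoter; nearly all actives have a fitted effect of over 50% in size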
Hits are given with their value; i = inactive; ? = inconclusive; nt = no result shown; [ ] = dose if it differs, or a comment. Hits are enriched below; roughly 8.1% of the tested compounds scored in any of these assays. Unless noted, the call rests on the fitted dose curve; in most records, active means well fitted curve in the direction sought with a large enough effect; inconclusive means small, poorly fitted or top-dose-only effect, or another doubt; inactive means no such curve, though single readings can be large; an effect the other way counts as inactive or inconclusive.

SMILES | Epigenetic reg | PINK1 modulator | RORg inh | ClpP mod | Sfp PPTase inh | VP16 counter
COC(=O)c1ccc(CSc2ccc3nnc(-c4ccccn4)n3n2)o1 | i | i | 11µM | i | 40µM | ?
CNc1oc(-c2ccc(C)cc2)nc1P(=O)(c1ccccc1)c1ccccc1 | i | i | i | i | 56µM | i
C=CC[C@@H]1C=C[C@H](O/N=C(\C)CCN2CCc3nc(-c4ccccc4)c(-c4ccccc4)cc3C2)[C@H](CO)O1 | i[10.1 µM] | nt | i[10 µM] | nt | i | i[10 µM]
CCOC(=O)CSC1=C(C#N)C(c2ccccc2C)C2=C(CCCC2=O)N1 (centres undefined) | i | i | i | i | 14µM | i
Cc1ccc2c(Cl)c(C(=O)N/N=C/c3cccn3C)sc2c1 | i | i | 1.3µM | i | i | 1.6µM
COCC(C)NC(=O)c1cnn2c(C(F)F)cc(-c3ccccc3)nc12 (centres undefined) | i | i | nt | i | nt | nt
S=C(Nc1cccnc1)N1CCc2ccccc21 | nt | i | i | i | i | i
O=C(COC(=O)c1ccc([N+](=O)[O-])o1)Nc1cccc(S(=O)(=O)N2CCCCC2)c1 | i | i | ? | nt | i | i
CCOc1ccc2c(c1)-c1c(ssc1=S)C(C)(C)N2C(=O)CSC1=NCCS1 | i | i | 3.2µM | i | i | i
COc1ccc(/C=C/C(=O)Nc2nc(C)cc(C)n2)cc1OC | i | i | i | 35µM | i | i
Cc1cc(-c2nnc(SCC(=O)Nc3nccs3)o2)no1 | i | i | 15.8µM | i | i | ?
CCOC(=O)N1CCN(C(=S)NC(=O)C23CC4CC(CC(C4)C2)C3)CC1 | i | i | 3.5µM | nt | i | ?
COCCNC(=O)CCCn1c(=O)[nH]c2ccsc2c1=O | i | i | nt | i | nt | nt
CCOC(=O)c1c(NC(=O)c2cc(-c3cccc(Cl)c3)on2)sc(C(C)=O)c1C | i | i | nt | i | nt | nt
CCOC(=O)c1[nH]c2ccc(C)cc2c1N=CN(CC)CC | i | i | i | i | i | i
CCc1nnc(NC(=O)CSc2ncnc3scc(-c4ccc(C)cc4)c23)s1 | i | i | i | i | i | i
O=C(Cc1ccccc1)NCCC1=CCCCC1 | i | i | i | i | i | i
CSc1nsc(/C=C/Nc2ccc(Cl)cc2)c1C#N | ? | i | i | i | i | i
CCOc1ccc(-c2[nH]ncc2-c2ccc(OC)c(OC)c2)c(O)c1 | i | i | ? | ? | i | ?
CCOC(=O)Cc1c(C)c2c(C)nn(-c3ccccc3)c2oc1=O | i | i | i | 35µM | i | i
COc1ccc(NC(=O)Cn2c(SCc3c(F)cccc3Cl)nc3ccncc32)cc1OC | i | i | nt | i | nt | nt
CCN(CC)c1ccc(/C=N/NC(=O)c2ccccn2)cc1 | i | i | ? | nt | i | i
COc1ccc(NC(=O)c2cc(-c3ccccc3Cl)on2)cc1OC | nt | i | i | nt | i | i
C=C(C)COc1ccc(-c2ncncc2-c2ccc(Br)cc2)c(O)c1 | nt | ? | i | i | i | i
O=C(O)CC(=O)NC12CC3CC(CC(C3)C1)C2 | i | i | i | i | i | i
SMILES | Epigenetic reg | PINK1 modulator | RORg inh | ClpP mod | Sfp PPTase inh | VP16 counter
CCc1ccc2oc(C(=O)Nc3c(C)n(C)n(-c4ccccc4)c3=O)cc(=O)c2c1 | i | i | nt | i | nt | nt
CC(C)c1ccc(S(=O)(=O)N2CCN(CC(=O)c3ccc(O)c(O)c3)CC2)cc1 | nt | nt | i | nt | 22.4µM | i
Cc1ccc(-c2cc(C(F)F)nc(N3CCC(C)CC3)n2)cc1 | i | i | i | 25µM | i | i
Cc1cccc(NC(=O)Nc2cccs2)c1C | i | i | nt | i | nt | nt
Cc1ccc(C)c(Cn2c(=O)c3c(nc4n3CCN4c3ccccc3)n(C)c2=O)c1 | i | i | nt | ? | nt | nt
Cc1cccc(CN2CCCC(C(=O)Nc3ccc(-c4cscn4)cc3)C2)c1 (centres undefined) | nt | ? | i | i | i | i
Nc1ncnc2c1ncn2COC(CO)CO | nt | i | nt | i | nt | nt
COc1ccc(/C=C/C(=O)Nc2sc3c(c2C(N)=O)CCC(C)C3)cc1OC (centres undefined) | i | i | nt | i | nt | nt
COc1ccc2[nH]c(=O)c(CN(C)C(=O)C3CCCCC3)cc2c1 | i | i | i | 28.2µM | i | i
Cc1ccccc1Nc1c(-c2ccccn2)nc2c(C)cccn12 | i | i | 4µM | nt | i | 7.9µM
CCN1C(=O)C(CC(=O)Nc2ccc(OC)cc2)N(CCc2ccccc2F)C1=S (centres undefined) | i | ? | ? | ? | i | i
CCC(O)CNC(=O)c1cnn(-c2ncc3c(n2)-c2ccccc2CCC3)c1C1CC1 (centres undefined) | nt | i | nt | nt | nt | nt
C/C(=N\Nc1nc2ccccc2c(=O)n1O)c1ccco1 | nt | i | i | nt | 79µM | i
c1ccc(Cc2nnc3n2N=C(c2ccccc2)CS3)cc1 | i | i | i | nt | ? | i
CC(=O)Nc1ccc2ccc3cccc4ccc1c2c34 | i | i | ? | 14.1µM | i | i
CC(C)[C@@H]1CC[C@@H](C)c2c(-c3ccccc3)n[nH]c21 | i | i | 15.8µM | i | i | ?
Cc1ccc(Cl)cc1NC1=NC(=S)N(C(C)C)C12CCCCC2 | i | i | 2.8µM | i | i | 3.5µM
COc1ccc(NCc2nnc3n2CCCCC3)c(OC)c1 | i | i | nt | i | nt | nt
O=C(NCCCSc1ccccc1)c1cc(Cl)ccc1O | nt | 18µM | i | i | i | i
Cc1ccccc1NC(=S)NCc1ccc2c(c1)cc(C)n2C | i | i | 6.3µM | i | i | 11µM
O=C(CSc1nnnn1C1CCCC1)N1CCN(C(=O)c2ccco2)CC1 | i | i | i | i | i | i
CNC(=O)c1ccc(-c2sc3nc(N4CCOCC4)c4c(c3c2N)CC(C)(C)OC4)o1 | i | i | i | ? | 79µM | i
Oc1ccccc1-c1cc(-c2ccc3c(c2)OCCO3)n[nH]1 | i | i | 3.2µM | i | i | ?
O=C(/C=C/Nc1ccc(F)cc1F)c1ccco1 | i | i | 7.9µM | nt | i | 7.1µM
CCN(CC)C(=S)SCc1csc(CC(=O)Nc2ccccc2C)n1 | nt | i | 11µM | nt | i | i
SMILES | Epigenetic reg | PINK1 modulator | RORg inh | ClpP mod | Sfp PPTase inh | VP16 counter
O=C(Nc1cccc(O)c1)c1cc(-c2ccccc2Cl)on1 | nt | i | 0.22µM | i | i | 1.3µM
Cc1cccc(NC(=O)Cn2cc(C(=O)C3CCCCC3)c3ccccc32)c1 | i | i | nt | i | nt | nt
CCOC(=O)c1ccc(N(C(=O)c2ccccc2)c2ccccc2)cc1 | nt | nt | nt | i | nt | nt
CCc1ccc2[nH]c(=O)c(CN(Cc3ccc(OC)cc3)Cc3nnnn3CCOC)cc2c1 | i | i | i | i | 13µM | i
Oc1ccc(/C=N/Nc2ccc3ccccc3c2)c(O)c1 | i | i | i | i | 50µM | i
C/C=C(\C)C(=O)N1CC2(CC(c3cccc(NC(=O)COc4ccc(Cl)cc4)c3)=NO2)C[C@@H]1C(N)=O (some centres undefined) | i | i | i | i | i | i
COc1ccc(-c2nnc(C3CCN(C(=O)c4ccccc4F)CC3)o2)cc1 | ? | i | nt | i | nt | nt
CC(=O)C1=C(C)NC(SCC(N)=O)=C(C#N)C1C (centres undefined) | i | i | i | i | 40µM | i
O=C(COC(=O)/C=C/c1cccs1)Nc1nc(-c2ccccc2)cs1 | i | i | ? | nt | i | ?
CCOC(=O)COc1ccc2c(c1)C(=O)CC(C)(c1cccnc1)O2 (centres undefined) | i | i | i | 28µM | i | i
COc1ccc(CNC(=O)c2cc3c(=O)n(Cc4cccs4)ccc3nc2C)cc1 | i | i | nt | 14µM | nt | nt
